# PMC5700166
# Legend:
# Experiment in all cases: protein-binding microarray (PBM); PBM: ~300 nM protein, 6 mM HEPES pH 7.8, 80 mM KCl, 0.5 mM EDTA, 0.5 mM EGTA, 6% glycerol, 35 ng/ul poly-dIdC, 1% milk, 1 h, room temperature; Ap Aiptasia and Nv Nematostella (sea anemones) / Co Capsaspora / Aq Amphimedon (sponge) / Dm Drosophila / Hu human; RHD is the Rel homology domain; high values mean tight binding
# Conditions in all cases: dsDNA, one strand shown
# [1] = biological target: T1, GST-Ap-NF-kB RHD (Exaiptasia pallida (Aiptasia), UniProt A0A913YAJ5 2-422)
# T1 sequence: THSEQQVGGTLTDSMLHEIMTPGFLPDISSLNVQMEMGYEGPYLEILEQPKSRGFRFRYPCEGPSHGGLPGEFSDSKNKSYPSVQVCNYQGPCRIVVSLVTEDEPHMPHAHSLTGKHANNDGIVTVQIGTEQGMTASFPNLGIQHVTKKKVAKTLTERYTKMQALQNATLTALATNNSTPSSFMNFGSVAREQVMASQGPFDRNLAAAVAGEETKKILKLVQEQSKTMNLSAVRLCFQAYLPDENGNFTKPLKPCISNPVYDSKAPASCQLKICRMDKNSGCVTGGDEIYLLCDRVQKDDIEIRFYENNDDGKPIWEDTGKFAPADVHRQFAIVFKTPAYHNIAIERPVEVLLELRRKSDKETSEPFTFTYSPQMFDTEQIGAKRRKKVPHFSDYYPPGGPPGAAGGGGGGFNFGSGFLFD
# [2] = biological target: T2, GST-Nv-NF-kB (Cys allele) (Nematostella vectensis, UniProt E5G601 2-411)
# T2 sequence: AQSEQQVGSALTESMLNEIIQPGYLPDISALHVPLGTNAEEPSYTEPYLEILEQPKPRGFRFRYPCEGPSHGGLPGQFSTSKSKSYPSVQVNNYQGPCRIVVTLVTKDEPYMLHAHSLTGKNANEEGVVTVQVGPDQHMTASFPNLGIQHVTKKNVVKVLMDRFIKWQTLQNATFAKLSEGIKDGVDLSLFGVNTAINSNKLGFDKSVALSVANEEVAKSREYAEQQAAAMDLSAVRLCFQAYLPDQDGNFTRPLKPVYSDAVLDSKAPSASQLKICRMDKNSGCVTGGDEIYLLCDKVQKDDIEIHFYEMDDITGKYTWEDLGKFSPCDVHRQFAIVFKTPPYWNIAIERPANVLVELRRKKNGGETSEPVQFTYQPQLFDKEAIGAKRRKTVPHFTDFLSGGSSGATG
# [3] = biological target: T3, GST-Co-NF-kB (Capsaspora owczarzaki, UniProt F1ARL5 200-546)
# T3 sequence: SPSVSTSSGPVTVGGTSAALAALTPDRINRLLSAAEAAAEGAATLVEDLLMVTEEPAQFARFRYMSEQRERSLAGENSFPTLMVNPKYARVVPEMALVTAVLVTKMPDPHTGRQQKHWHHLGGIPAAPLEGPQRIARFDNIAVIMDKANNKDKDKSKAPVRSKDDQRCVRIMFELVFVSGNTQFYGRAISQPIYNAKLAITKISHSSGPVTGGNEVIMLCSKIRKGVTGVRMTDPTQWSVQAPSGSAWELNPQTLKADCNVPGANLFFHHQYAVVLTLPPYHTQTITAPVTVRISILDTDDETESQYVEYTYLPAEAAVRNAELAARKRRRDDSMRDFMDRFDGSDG
# [4] = biological target: T4, GST-Dm-Relish (Drosophila melanogaster, UniProt Q94527 99-473)
# T4 sequence: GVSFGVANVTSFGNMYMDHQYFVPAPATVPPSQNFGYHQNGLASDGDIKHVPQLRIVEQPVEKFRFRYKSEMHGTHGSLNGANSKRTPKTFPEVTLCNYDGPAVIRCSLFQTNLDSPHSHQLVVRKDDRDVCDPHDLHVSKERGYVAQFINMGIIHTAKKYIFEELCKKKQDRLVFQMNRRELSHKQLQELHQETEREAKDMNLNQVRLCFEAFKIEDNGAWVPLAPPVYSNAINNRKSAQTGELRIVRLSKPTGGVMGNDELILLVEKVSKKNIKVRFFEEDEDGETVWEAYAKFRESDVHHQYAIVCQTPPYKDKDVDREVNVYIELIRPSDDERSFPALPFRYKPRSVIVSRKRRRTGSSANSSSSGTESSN
# [5] = biological target: T5, GST-Aq-NF-kB (Amphimedon queenslandica, UniProt A9Y5G7 2-389)
# T5 sequence: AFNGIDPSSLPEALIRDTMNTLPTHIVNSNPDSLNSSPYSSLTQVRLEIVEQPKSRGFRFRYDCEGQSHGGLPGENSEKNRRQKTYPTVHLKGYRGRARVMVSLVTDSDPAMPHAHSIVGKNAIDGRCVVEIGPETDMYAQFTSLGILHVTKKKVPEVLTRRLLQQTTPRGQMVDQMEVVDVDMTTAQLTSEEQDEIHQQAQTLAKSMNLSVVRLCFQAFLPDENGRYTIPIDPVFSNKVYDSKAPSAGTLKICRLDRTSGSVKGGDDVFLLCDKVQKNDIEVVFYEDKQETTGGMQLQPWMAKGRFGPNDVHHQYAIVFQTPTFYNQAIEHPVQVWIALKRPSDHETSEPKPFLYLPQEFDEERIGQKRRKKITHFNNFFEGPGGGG
Sequence,binding signal [1],binding signal [2],binding signal [3],binding signal [4],binding signal [5]
CCGATTAACATCAGAATTGCCCCTGATGTTAATCGGGTCTTGATTCGCTTGACGCTGCTG,2.58 z-score,3.54 z-score,1.95 z-score,1.75 z-score,3.86 z-score
CCGATTAACATCAGACAATTCCCTGATGTTAATCGGGTCTTGATTCGCTTGACGCTGCTG,3.02 z-score,5 z-score,2.28 z-score,1.37 z-score,4.77 z-score
CCGATTAACATCACACACCCCCCTGATGTTAATCGGGTCTTGATTCGCTTGACGCTGCTG,4.13 z-score,3.15 z-score,3.85 z-score,3.82 z-score,3.48 z-score
CCGATTAACATCAGGGAAAACACTGATGTTAATCGGGTCTTGATTCGCTTGACGCTGCTG,3.49 z-score,4.89 z-score,4.18 z-score,5.1 z-score,6.06 z-score
CCGATTAACATCAGGGTATTACCTGATGTTAATCGGGTCTTGATTCGCTTGACGCTGCTG,4.39 z-score,6.02 z-score,1.57 z-score,5.28 z-score,7.69 z-score
CCGATTAACATCACAACCCCCCCTGATGTTAATCGGGTCTTGATTCGCTTGACGCTGCTG,5.55 z-score,3.59 z-score,3.83 z-score,6.16 z-score,4.6 z-score
CCGATTAACATCAGATGTCCCCCTGATGTTAATCGGGTCTTGATTCGCTTGACGCTGCTG,6.05 z-score,5.16 z-score,5.82 z-score,2.8 z-score,4.73 z-score
CCGATTAACATCAAGGGAATACCTGATGTTAATCGGGTCTTGATTCGCTTGACGCTGCTG,4.61 z-score,4.26 z-score,2.25 z-score,6.28 z-score,5.48 z-score
CCGATTAACATCAGGGGACGGGATGATGTTAATCGGGTCTTGATTCGCTTGACGCTGCTG,4.78 z-score,3.92 z-score,2.14 z-score,1.43 z-score,3.92 z-score
CCGATTAACATCAGGGGTATAACTGATGTTAATCGGGTCTTGATTCGCTTGACGCTGCTG,1.94 z-score,1.77 z-score,3.43 z-score,1.06 z-score,2.25 z-score
CCGATTAACATCAAAAAAACCCATGATGTTAATCGGGTCTTGATTCGCTTGACGCTGCTG,3.72 z-score,4.44 z-score,1.87 z-score,6.31 z-score,5.47 z-score
CCGATTAACATCAGGGAATTACATGATGTTAATCGGGTCTTGATTCGCTTGACGCTGCTG,4.01 z-score,5.15 z-score,4.3 z-score,8.99 z-score,4.92 z-score
CCGATTAACATCAGGGATATTTATGATGTTAATCGGGTCTTGATTCGCTTGACGCTGCTG,2.06 z-score,2.7 z-score,1.68 z-score,2.57 z-score,3.73 z-score
CCGATTAACATCAGGGGACAACCTGATGTTAATCGGGTCTTGATTCGCTTGACGCTGCTG,4.96 z-score,4.76 z-score,3.44 z-score,3.96 z-score,5.18 z-score
CCGATTAACATCAGGGGTGGGAATGATGTTAATCGGGTCTTGATTCGCTTGACGCTGCTG,2.31 z-score,2.09 z-score,3.75 z-score,2.17 z-score,2.94 z-score
CCGATTAACATCATGGGAAAAAATGATGTTAATCGGGTCTTGATTCGCTTGACGCTGCTG,1.94 z-score,3.64 z-score,4.93 z-score,1.7 z-score,2.57 z-score
CCGATTAACATCAAGGAATTACCTGATGTTAATCGGGTCTTGATTCGCTTGACGCTGCTG,1.08 z-score,2.06 z-score,,5.14 z-score,3.3 z-score
CCGATTAACATCACGGAAAGCCCTGATGTTAATCGGGTCTTGATTCGCTTGACGCTGCTG,1.02 z-score,1 z-score,,2.9 z-score,4.35 z-score
CCGATTAACATCAGGACTGTCCCTGATGTTAATCGGGTCTTGATTCGCTTGACGCTGCTG,4.85 z-score,5.38 z-score,1.21 z-score,3.04 z-score,7.35 z-score
CCGATTAACATCATACCCCCCCATGATGTTAATCGGGTCTTGATTCGCTTGACGCTGCTG,4.97 z-score,2.65 z-score,5.26 z-score,3.98 z-score,3.92 z-score
CCGATTAACATCAGGCAAGTCCCTGATGTTAATCGGGTCTTGATTCGCTTGACGCTGCTG,3.63 z-score,3.87 z-score,,2.41 z-score,5.74 z-score
CCGATTAACATCAGGGAAGTCCATGATGTTAATCGGGTCTTGATTCGCTTGACGCTGCTG,2.24 z-score,2.51 z-score,1.08 z-score,7.44 z-score,4.62 z-score
CCGATTAACATCAGGAGATACCCTGATGTTAATCGGGTCTTGATTCGCTTGACGCTGCTG,3.04 z-score,3.44 z-score,,3.18 z-score,6.4 z-score
CCGATTAACATCAGAAATCCCGATGATGTTAATCGGGTCTTGATTCGCTTGACGCTGCTG,3.14 z-score,2.98 z-score,,3.98 z-score,2.24 z-score
CCGATTAACATCAGGAAGACCCCTGATGTTAATCGGGTCTTGATTCGCTTGACGCTGCTG,3.9 z-score,3.08 z-score,,3.8 z-score,5.31 z-score
CCGATTAACATCACGGAATTACCTGATGTTAATCGGGTCTTGATTCGCTTGACGCTGCTG,1.02 z-score,1.63 z-score,,3.44 z-score,3.88 z-score
